From PubChem BioAssay AID651642 (Sanford-Burnham Center for Chemical Genomics, 2012)
Active and inactive are the calls of the source.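 How the source made its calls: active means average half-effect concentration of 10 µM or less in every one of the four cell panels; inactive means the rest.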

tested on: H9c2; test: protection of cardiomyocytes from stress damage, SAR follow-up, cell-based, panel, H9c2 and HL-1, H2O2, 2-deoxyglucose, ATP luminescence (AID 651642); settings: H9c2/HL-1 cardiomyocyte H2O2 oxidative damage, mean of runs, with H2O2

SMILES | outcome
CCOC(=O)c1cccc(NC(=O)CNC(=O)c2cc(-c3cc(OC)c(OC)c(OC)c3)nc3ccc(Br)cc23)c1 | active
COc1cc(-c2cc(C(=O)NCC(=O)Nc3ccc(C(C)=O)cc3)c3cc(C)ccc3n2)cc(OC)c1OC | active
COc1cc(-c2cc(C(=O)NCC(=O)Nc3cccc(C(C)=O)c3)c3cc(C)ccc3n2)cc(OC)c1OC | inactive
COc1ccc2c(c1OC)C(=O)N1c3ccccc3C(=O)N(Cc3c(Cl)cccc3Cl)C21 (configuration not stated) | inactive
CCOC(=O)c1cccc(NC(=O)CNC(=O)c2cc(-c3cc(OC)c(OC)c(OC)c3)nc3c(Cl)cccc23)c1 | inactive
CCOC(=O)c1cccc(NC(=O)CNC(=O)c2cc(-c3cc(OC)c(OC)c(OC)c3)nc3ccc(F)cc23)c1 | active
COc1cc(-c2cc(C(=O)Nc3cccc(C(=O)N4CCOCC4)c3)c3ccccc3n2)cc(OC)c1OC | active
COc1cc(-c2cc(C(=O)Nc3cccc(C(C)=O)c3)c3ccc(Cl)cc3n2)cc(OC)c1OC | inactive
COc1ccc2c(c1OC)C(=O)N1c3ccccc3C(=O)N(Cc3cccc(C)c3)C21 (configuration not stated) | inactive
COc1ccc2nc(-c3cc(OC)c(OC)c(OC)c3)cc(C(=O)Nc3cccc(C(C)=O)c3)c2c1 | inactive
CCOC(=O)c1ccc(NC(=O)c2cc(-c3cc(OC)c(OC)c(OC)c3)nc3ccccc23)cc1 | inactive
COc1cc(-c2cc(C(=O)Nc3cccc(-c4nn[nH]n4)c3)c3ccccc3n2)cc(OC)c1OC | inactive
COc1cc(-c2cc(C(=O)NCC(=O)O)c3ccccc3n2)cc(OC)c1OC | inactive
CCOC(=O)c1cccc(NC(=O)c2cc(-c3cc(OC)c(OC)c(OC)c3)nc3c(Cl)cccc23)c1 | inactive
COc1cc(-c2cc(C(=O)Nc3cccc(C(=O)N(C)C)c3)c3ccccc3n2)cc(OC)c1OC | inactive
COc1cc(-c2cc(C(=O)NCC(=O)Nc3cccc(C(C)=O)c3)c3cc(Br)ccc3n2)cc(OC)c1OC | active

SMILES | outcome
COc1ccc2c(c1OC)C(=O)N1c3ccccc3C(=O)N(Cc3cccc(F)c3)C21 (configuration not stated) | inactive
COc1ccc2nc(-c3cc(OC)c(OC)c(OC)c3)cc(C(=O)NCC(=O)Nc3cccc(C(C)=O)c3)c2c1 | inactive
COc1cc(-c2cc(C(=O)Nc3cccc(C(=O)O)c3)c3ccccc3n2)cc(OC)c1OC | inactive
COc1ccc2c(c1OC)C(=O)N1c3ccccc3C(=O)N(Cc3ccccc3Cl)C21 (configuration not stated) | inactive
COc1cc(-c2cc(C(=O)Nc3cccc(C(=O)NC4CC4)c3)c3ccccc3n2)cc(OC)c1OC | active
COc1cc(-c2cc(C(=O)Nc3cccc(C(C)=O)c3)c3cc(C)ccc3n2)cc(OC)c1OC | active
COc1ccc2c(c1OC)C(=O)N1c3ccccc3C(=O)N(Cc3ccccc3Br)C21 (configuration not stated) | inactive
COc1ccc2c(c1OC)C(=O)N1c3ccccc3C(=O)N(Cc3ccccc3)C21 (configuration not stated) | inactive
COc1cc(-c2cc(C(=O)Nc3cccc(C(=O)NCc4ccccc4)c3)c3ccccc3n2)cc(OC)c1OC | active
COC(=O)CNC(=O)c1cccc(NC(=O)c2cc(-c3cc(OC)c(OC)c(OC)c3)nc3ccccc23)c1 | inactive
COc1cc(-c2cc(C(=O)NCC(=O)Nc3cccc(C(C)=O)c3)c3cccc(Cl)c3n2)cc(OC)c1OC | active
COc1cccc(CNC(=O)CNC(=O)c2cc(-c3cc(OC)c(OC)c(OC)c3)nc3ccccc23)c1 | active
COc1ccc2c(c1OC)C(=O)N1c3ccccc3C(=O)N(Cc3ccc(C)cc3)C21 (configuration not stated) | inactive
COc1ccc2c(c1OC)C(=O)N1c3ccccc3C(=O)N(Cc3ccccc3C)C21 (configuration not stated) | inactive
COc1ccc(NC(=O)CNC(=O)c2cc(-c3cc(OC)c(OC)c(OC)c3)nc3ccccc23)cc1 | inactive
COc1ccc2c(c1OC)C(=O)N1c3ccccc3C(=O)N(Cc3cccc(Cl)c3Cl)C21 (configuration not stated) | inactive
